TDP1 cell CPT = growth inhibition of DT40 Tdp1-/-;hTDP1 cells with camptothecin (screen for TDP1 inhibitors) | chicken DT40 Tdp1-/-;hTDP1 cells + 20 nM CPT, ATP luminescence, 48 h | Potency, µM (series often up to 46.2 µM), inactives show top-dose activity change, negative = growth inhibition, hits mostly inhibitors | 12% of 420,000 active; further: nearly all actives have a fitted effect of over 55% in size
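Chicken DT40 Tdp1-/- cells complemented with human TDP1, 400 cells/well, exposed to compounds plus 20 nM camptothecin for at least 48 h at 37 C; viability read as ATP content by CellTiter-Glo luminescence.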
VDR inh = vitamin D3 receptor (human) inhibition; VDR-SRC2-3 peptide fluorescence polarization, 2 h; Potency, µM, for the others: max response, negative = inhibition, most hits filed as inhibitors; P11473; 0.93% of 400,000 active
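Fluorescence polarization assay of small-molecule disruption of VDR binding to coregulator peptide SRC2-3. Compounds and controls pin-transferred, then read after 2 h incubation at ambient room temperature.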
TDP1 block = blocks human tyrosyl-DNA phosphodiesterase 1 | recombinant TDP1, AlphaScreen DNA substrate cleavage | Q9NUW8 | 0.28% of 350,000 active | Potency, µM (titrated, usually from 130 µM), inactives show at the highest dose activity change, negative = inhibition, usual class: inhibitors; further: nearly all actives have a fitted effect of over 40% in size
Target sequence (Q9NUW8 whole entry, looked up): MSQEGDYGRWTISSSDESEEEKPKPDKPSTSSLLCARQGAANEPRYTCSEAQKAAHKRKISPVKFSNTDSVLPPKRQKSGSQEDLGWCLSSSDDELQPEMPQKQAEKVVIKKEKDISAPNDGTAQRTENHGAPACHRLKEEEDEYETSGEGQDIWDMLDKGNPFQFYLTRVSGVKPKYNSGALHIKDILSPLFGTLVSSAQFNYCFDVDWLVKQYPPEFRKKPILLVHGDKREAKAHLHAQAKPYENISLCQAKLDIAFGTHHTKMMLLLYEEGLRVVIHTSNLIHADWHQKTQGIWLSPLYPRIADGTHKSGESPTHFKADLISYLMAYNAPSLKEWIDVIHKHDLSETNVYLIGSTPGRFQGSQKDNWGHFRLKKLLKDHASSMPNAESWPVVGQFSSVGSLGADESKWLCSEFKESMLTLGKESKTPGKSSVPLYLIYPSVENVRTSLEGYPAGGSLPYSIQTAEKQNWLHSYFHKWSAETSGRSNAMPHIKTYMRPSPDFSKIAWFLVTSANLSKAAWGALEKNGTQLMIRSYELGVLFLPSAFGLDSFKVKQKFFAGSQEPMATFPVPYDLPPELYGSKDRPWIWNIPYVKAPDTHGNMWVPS
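Here, a 5' biotin and 3' phosphotyrosine-FITC DNA oligonucleotide reports Tdp1 activity: intact substrate bridges AlphaScreen beads, while cleavage leaves a 3' phosphate and drops signal. All incubations at room temperature.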
PLK1 PBD inh = PLK1 (human) polo-box domain binding inhibition | Potency, µM, for the others: max response, negative = inhibition, hits mostly inhibitors | 2.8% of 360,000 active | Plk1 PBD binding of FITC phosphopeptide, fluorescence polarization; further: series mostly up to about 57 µM; nearly all actives have a fitted effect of over 65% in size
DT40 TDP1 no CPT = qHTS for Inhibitors of human tyrosyl-DNA phosphodiesterase 1 (TDP1): qHTS in cells in absence of CPT; AID 686978, 2013; Potency, µM (top dose mostly 46.2 µM), inactives show top-dose activity change, negative = growth inhibition, hits mostly inhibitors; DT40 Tdp1-/- hTDP1 cells, no CPT, ATP luminescence, 48 h; 15% of 420,000 active; further: nearly all actives have a fitted effect of over 55% in size
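Cells were dispensed at 400 per well, compounds added by pin tool, plates incubated ≥48 hr at 37 °C, then CellTiter-Glo added for 30 min at room temperature before luminescence reading. Line: DT40 Tdp1-/- complemented with hTDP1; camptothecin omitted.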
GCN5L2 inh = GCN5L2 (KAT2A) acetyltransferase inhibition | Potency, µM (highest dose often 58.9 µM), without a hit: top-dose activity change, negative = inhibition, actives largely listed as inhibitors | 0.21% of 390,000 active | Q92830 | GCN5L2 HAT assay, ThioGlo1 CoA-SH fluorescence
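Free CoA generated was detected with ThioGlo1 (50uM) fluorescence at Ex340nm/Em540nm, read immediately and after 20 min at room temperature. Enzyme, 20 nM in HEPES pH 7.5 buffer, saw compounds 15 min before adding 75uM H3(1-25) peptide and 70uM acetyl-CoA.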
* = called active by the depositor; ? = inconclusive; nt = no result given; [ ] = dose if it differs, or a comment. In the library only some 18% were active in any assay of this set; here they are far more common. The call rests on the fitted dose curve; in most records, active means well fitted curve in the direction sought with a large enough effect; inconclusive means small, poorly fitted or top-dose-only effect, or another doubt; inactive means no such curve, though single readings can be large; an effect the other way counts as inactive or inconclusive. On the % scale 0 is the no-effect control and ±100 the full control effect; potency means the concentration at half of the fitted maximal effect.

SMILES | TDP1 cell CPT | VDR inh | TDP1 block | PLK1 PBD inh | DT40 TDP1 no CPT | GCN5L2 inh
CCc1ccc(NC(=O)Cn2c(SC)nc3ccccc32)cc1 | ? | 14% | 7% | -5% | ? | -8%
C[n+]1c2n(c3ccccc31)N=C(c1ccc(-c3ccccc3)cc1)CS2 | 0.58µM* | ? | 9% | -3% | 0.52µM* | -4%
O=C(c1ccccc1)N1CCCCCC1 | -8% | -8% | 3% | 1% | -12% | -3%
O=C(CCc1ccccc1)N1CCN(c2ccc(Cl)cc2)CC1 | -24% | -11% | 0% | -3% | -25% | nt
O=S(=O)(Nc1ccccn1)c1ccc(-n2cccn2)cc1 | -10% | 1% | 4% | 6% | -13% | 0%
C/C(=N\NC(=O)CNC(=O)c1cccc(F)c1)c1ccc2ccccc2c1 | -14% | 14% | nt | -11% | -15% | -4%
O=S(=O)(NCc1ccc(F)cc1)c1ccc(-n2cnnn2)cc1 | ? | -1% | -2% | -17% | ? | 2%
c1ccc(CNc2ncnc3c2ncn3Cc2ccccc2)cc1 | ? | -18% | 0% | nt | ? | nt
S=C(NCCc1cccc(Cl)c1)NC1CCCCC1 | ? | -11% | 0% | -13% | 21µM* | 1%
O=S(=O)(NN=Cc1cccc(Cl)c1)c1ccccc1 | ? | nt | nt | -25% | ? | nt
Cc1ccc(OCc2cc(C(=O)N(C)Cc3cnc4ccccn34)no2)cc1C | 15µM* | ? | 5% | 21µM* | 12µM* | -3%
O=C1N/C(=N\N=C\c2cccnc2)SC1Cc1ccc(SC(F)F)cc1 (configuration not stated) | 2.9µM* | -12% | 9% | -22% | 3.7µM* | 2%
C=CCNc1nc(NCc2ccccc2)c(C#N)c2c1CN(C)CC2 | 18µM* | 9% | 6% | -9% | ? | -8%
FC(F)(F)c1ccccc1-c1nccc(N2CCNCC2)n1 | -5% | -13% | nt | nt | 3% | -9%
Cc1ccc(Oc2nnc(-c3ccc(C)cc3)c3ccccc23)cc1 | 21µM* | 13% | 0% | -4% | 15µM* | 23%
CCCCOc1cccc(C(=O)Nc2cc(NC(=O)c3ccco3)ccc2OC)c1 | 18µM* | -4% | 10% | nt | 21µM* | -6%
Cc1ccc(C)c(Nc2nn3c(=O)c4ccc(C(=O)N(C)Cc5ccccc5)cc4nc3s2)c1 | 9.2µM* | -10% | 8% | nt | 21µM* | 8%
CCOC(=O)C1=C(COC(=O)Cc2ccccc2[N+](=O)[O-])NC(=O)NC1C (configuration not stated) | -13% | nt | nt | -9% | -24% | nt
CC1=C(c2ccc(NN=C(C#N)C#N)cc2)NNC(=O)C1 | nt | 20µM* | nt | nt | nt | -12%
Cc1occc1-c1nnc(SCC(=O)NCC2CCCO2)n1C (configuration not stated) | 2% | -19% | -1% | 30µM* | -3% | -3%
O=C(Nc1ccc(-c2cn3ccccc3n2)cc1)c1cccs1 | 18µM* | 15% | ? | -17% | 15µM* | -5%
O=C(O)C(=O)/C(=C\c1cccc2ccccc12)c1ccc2ccccc2n1 | ? | 2% | 2% | 67µM* | 18µM* | -2%
CCN(CC)c1ccc(NC(=O)CCc2nc3cccnc3n2Cc2cccs2)c(C)c1 | ? | -8% | 4% | nt | ? | -5%
O=C1C2C3c4ccccc4C(c4ccccc43)C2c2nc3ccccc3n21 (configuration not stated) | 4.1µM* | 1% | 2% | -4% | 4.1µM* | -6%
COc1ccc(C(=O)NCCc2nnc3ccc(SCC(=O)N4CCCCC4)nn23)cc1 | 25% | 19% | 6% | -3% | 9% | -2%
SMILES | TDP1 cell CPT | VDR inh | TDP1 block | PLK1 PBD inh | DT40 TDP1 no CPT | GCN5L2 inh
O=S1(=O)N[C@H](Cc2ccccc2)COc2cccc(N3CCC[C@@H]3CO)c21 | -5% | nt | nt | -11% | ? | nt
O=c1[nH]c2ccccc2cc1-c1noc(-c2cccnc2)n1 | -19% | -5% | 2% | 0% | ? | 2%
Cn1c(=O)n(C)c2cc([N+](=O)[O-])c(N3CCN(C(=O)c4ccccc4)CC3)cc21 | 15µM* | 9% | 1% | -2% | 18µM* | -6%
CCc1ccc(-c2cc(C(=O)Nn3cnnc3)c3ccccc3n2)cc1 | 7.3µM* | 4% | -3% | -13% | 13µM* | 0%
COc1ccc(-c2nc3sc(CCNC(=O)c4cc(Cl)ccc4OC)c(C)n3n2)cc1 | 16µM* | -1% | -5% | nt | 13µM* | -12%
CC(C)OC(=O)c1ccc(NCc2cc(O)ccc2O)cc1 | 1.2µM* | 4% | nt | ? | 2.3µM* | nt
COc1ccc(CCn2c(C)cc(C(=O)CCl)c2C)cc1OC | 6.5µM* | -16% | 7% | ? | 5.2µM* | 1%
Cc1c(CC(=O)O)c(=O)oc2c(C)c3occ(-c4ccc(Br)cc4)c3cc12 | -8% | ? | nt | 30µM* | 16µM* | ?
COc1ccc(C(=O)NC2CC(C)(C)Cc3c2cnn3-c2ccccc2C)c(OC)c1OC (configuration not stated) | 23µM* | -7% | 1% | -6% | 16µM* | -5%
COC(=O)C1CCN(C(=O)c2ccc(Cl)c(S(=O)(=O)NCc3ccco3)c2)CC1 | -12% | -24% | -2% | -6% | ? | 0%
COc1ccccc1-c1cnn2c(NC3CCCC3)cc(C)nc12 | 29µM* | -1% | nt | -3% | 21µM* | -9%
CCOC(=O)N1CCC(Nc2cc(C)nc3c(-c4ccccc4OC)c(C)nn23)CC1 | 5.8µM* | -13% | 8% | -20% | 9.2µM* | -3%

Source: PubChem
